Sm TGR inh = S. mansoni TGR enzyme inhibition; purified TGR, DTNB reduction, TNB absorbance 405 nm; Potency, µM (top dose mostly 114 µM), actives largely listed as inhibitors; 3% of 360,000 active; AID 485364; also: nearly all actives have a fitted effect of over 60% in size
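TGR 20 nM + NADPH 100 uM (dispensed conc.), cpd preinc 15 min RT; start with NADPH (500 uM addition) then DTNB (15 mM addition). Kinetic TNB absorbance, 405 nm filter. Four-parameter Hill fit across titration.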
FMDV inh = antivirals against foot and mouth disease virus; FMDV antiviral cell-based qHTS; Potency, µM (doses to about 57.9 µM), most hits filed as inhibitors; 1.2% of 410,000 active; AID 1159524; calls by dose curve; tested in HEK293T cells; also: read-out not given here; nearly all actives have a fitted effect of over 45% in size
TbPYK inhibitor = inhibitors of Trypanosoma brucei pyruvate kinase; Q57TT1; 0.12% of 410,000 active; TbPYK enzyme, Kinase-Glo Plus ATP luminescence, 45 min; AID 624173; Potency, µM (highest dose often 76.8 µM), hits mostly inhibitors; also: nearly all actives have a fitted effect of over 50% in size
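Activity of T. brucei pyruvate kinase was followed by Kinase-Glo Plus luminescence after the enzyme reacted 45 min at room temperature with 130 uM ADP (final) and substrate. Test compounds were added before ADP at multiple concentrations.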
Giardia FBPA inh = blocks Giardia fructose-bisphosphate aldolase activity | Potency, µM (top dose mostly 59.6 µM), most hits filed as inhibitors | 0.71% of 290,000 active | purified Giardia FBPA; also: nearly all actives have a fitted effect of over 55% in size
Target sequence (A8B2U2 whole entry, looked up): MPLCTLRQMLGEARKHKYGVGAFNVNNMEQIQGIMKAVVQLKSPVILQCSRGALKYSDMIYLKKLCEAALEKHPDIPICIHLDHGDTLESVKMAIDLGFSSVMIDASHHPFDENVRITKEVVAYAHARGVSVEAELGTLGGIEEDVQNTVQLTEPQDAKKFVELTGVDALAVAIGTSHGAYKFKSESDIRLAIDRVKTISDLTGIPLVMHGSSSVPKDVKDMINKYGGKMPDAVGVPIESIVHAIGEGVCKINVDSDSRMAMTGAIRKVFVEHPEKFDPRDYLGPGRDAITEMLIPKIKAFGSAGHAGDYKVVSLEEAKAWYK
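Giardia FBPA (40 nM reagent) was preincubated 10 min at RT with compound (up to 57.5 uM final), then substrate plus GAPDH/TPI/NAD/arsenate coupling system with diaphorase/resazurin was added; resorufin fluorescence (525/598 nm) was read after 20 min.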
HCMV inh = inhibitors of human cytomegalovirus | 4.5% of 410,000 active | AID 1259415 | HFF cells, HCMV-luciferase reporter, 72 h; stronger effect = lower value | activity change, negative = inhibition, % at 57.5 µM; in the data active = activity change below about -60%; inconclusive = no clear call, values can overlap the other calls; inactive = above about -39%
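Luciferase read-out from HCMV-luciferase-infected HFFs (MOI 1 PFU/cell) 72 h post infection at 37C; compounds added after 16 h cell attachment; activity normalized between buffer-only basal and Salinomycin (10uM) inhibitor controls.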
RE007 growth inh = less growth of the S. pombe RE007 Vpr strain | 0.21% of 360,000 active | S. pombe RE007 Vpr strain, BacTiter-Glo ATP luminescence, 24 h | Potency, µM (series often up to 92.2 µM), hits mostly inhibitors; active = well fitted falling curve with a large enough effect; inconclusive = small, poorly fitted or top-dose-only effect; inactive = no such curve, though single readings can be large or run the other way; also: nearly all actives have a fitted effect of over 50% in size
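Fission yeast strain RE007, carrying one chromosomally integrated HIV-1 vpr copy, was seeded at OD 0.01 in PMG+AL medium with 23 nL pinned compound. After 24 h at 30 °C and 99% humidity, viability was read by BacTiter-Glo luminescence.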
A number is an active result. The list is not random: actives were taken first. Their share in the collection is about 7.7%. Unless noted, calls follow the shape of the dose curve; as a rule, active = well fitted curve in the direction sought with a large enough effect; inconclusive = small, poorly fitted or top-dose-only effect, or another doubt; inactive = no such curve, though single readings can be large; an effect the other way counts as inactive or inconclusive.

Screening CCc1ccc(C(c2ccccc2)c2c[nH]c3ccc(C)cc23)s1 (configuration not stated) returned Sm TGR inh inactive, FMDV inh inactive, TbPYK inhibitor inactive and HCMV inh inactive.
Screening CCC1CN(C(=O)N2CCC(C(=O)N3CCN(c4cc(C)ccc4C)CC3)CC2)c2ccccc2O1 (configuration not stated) returned Sm TGR inh inactive, FMDV inh 17.8µM, TbPYK inhibitor inactive and HCMV inh inconclusive.
Cc1ccc(NC(=O)c2cnn(-c3ccccc3)c2C)cc1C was read as Sm TGR inh inactive, FMDV inh inactive, TbPYK inhibitor inactive, Giardia FBPA inh inactive, HCMV inh -61 and RE007 growth inh inactive.
Screening Cc1ccc(NC(=O)COC(=O)/C=C/c2ccc(Br)o2)cc1S(=O)(=O)N(C)C returned Sm TGR inh 25µM, FMDV inh inactive, TbPYK inhibitor inactive, Giardia FBPA inh inactive, HCMV inh inactive and RE007 growth inh inactive.
Screening CCCN1C(=O)C[C@H](S(=O)(=O)c2ccccc2)[C@H]1c1ccccc1OC returned HCMV inh inactive.
Screening CCNC(=O)COC(=O)c1cc(-c2ccco2)nc2ccccc12 returned Sm TGR inh 16µM, FMDV inh inactive, TbPYK inhibitor inactive, Giardia FBPA inh inactive, HCMV inh inactive and RE007 growth inh inactive.
Cc1ccc(NC(=O)C(Cc2ccccc2)NS(=O)(=O)c2ccc3c(c2)oc(=O)n3C)cc1F (configuration not stated) was read as Sm TGR inh inactive, FMDV inh inactive, TbPYK inhibitor inactive and HCMV inh inactive.
Screening Cc1ccc(S(=O)(=O)N2CCOCCOCCOCCOCCOCC2)cc1 returned Sm TGR inh inactive, FMDV inh inactive, TbPYK inhibitor inactive, Giardia FBPA inh inactive, HCMV inh inactive and RE007 growth inh inactive.
COc1ccc(C=NNc2nc3ccccc3s2)cc1 was read as FMDV inh inactive, TbPYK inhibitor inactive, HCMV inh inactive and RE007 growth inh inactive.
`COc1ccc(CNC(=O)COc2ccc(C(=O)c3ccc(F)cc3)cc2)cc1` gave Sm TGR inh inactive, FMDV inh inactive, TbPYK inhibitor inactive, Giardia FBPA inh inactive, HCMV inh inactive and RE007 growth inh inactive.
For COc1cc(NS(=O)(=O)c2ccc(NC(=O)c3ccc(C(C)=O)cc3)cc2)nc(OC)n1 the results were Sm TGR inh inactive, FMDV inh inactive, TbPYK inhibitor inactive and HCMV inh inactive.
CCn1c(=O)c([N+](=O)[O-])c(N2CCN(Cc3ccc4c(c3)OCO4)CC2)c2ccccc21 was read as Sm TGR inh inactive, FMDV inh 32µM, TbPYK inhibitor inactive, Giardia FBPA inh inactive, HCMV inh -64 and RE007 growth inh inactive.
For O=C(O)c1ccc(N2C(=O)CC(N3CCC(c4nc5ccccc5[nH]4)CC3)C2=O)cc1 (configuration not stated) the results were Sm TGR inh 22µM, FMDV inh inactive, TbPYK inhibitor inactive, Giardia FBPA inh inconclusive, HCMV inh inactive and RE007 growth inh inactive.
For COc1ccc(N2CCN(S(=O)(=O)CCNC(=O)c3ccc(C(F)(F)F)cc3)CC2)cc1 the results were Sm TGR inh inactive, FMDV inh inactive, TbPYK inhibitor inactive and HCMV inh inactive.
CCCC[C@H](NC(=O)[C@H](CC(C)C)NC(=O)CNC(=O)[C@@H](NC(=O)[C@H](Cc1ccccc1)NC(=O)[C@H](CO)NC(=O)[C@@H](N)CC(=O)O)C(C)C)C(N)=O was read as Giardia FBPA inh inactive.
Screening N#Cc1c2c(c(=S)n(-c3ccccc3)c1N)CCCC2 returned Sm TGR inh 40µM, FMDV inh inactive, TbPYK inhibitor inactive, Giardia FBPA inh inconclusive, HCMV inh inactive and RE007 growth inh inactive.
CCOC(=O)c1sc(NC(=O)CSc2nnc(-c3ccco3)n2CC)c(C(=O)OCC)c1C was read as Sm TGR inh 20µM, TbPYK inhibitor inactive, Giardia FBPA inh inactive, HCMV inh inactive and RE007 growth inh inactive.
COc1cccc(Cn2c(=O)c(-c3ccccc3)nc3cnc(N4CCNCC4)nc32)c1 was read as FMDV inh inactive and Giardia FBPA inh inactive.
`CCSC1(SCC)N=C(N)C2(C#N)C(c3ccc(F)cc3)C12C#N` (configuration not stated) gave Sm TGR inh inconclusive, FMDV inh 14µM, TbPYK inhibitor inactive, Giardia FBPA inh inactive, HCMV inh -107 and RE007 growth inh 4.5µM.
For Cc1ccc(C)c(NC(=O)Cn2c(=O)oc3cc(S(=O)(=O)NCc4ccccc4)ccc32)c1 the results were Sm TGR inh inactive, FMDV inh inactive, TbPYK inhibitor inactive and HCMV inh inactive.
COc1ccc(S(=O)(=O)n2nc(OC(=O)c3ccncc3)cc2N)cc1 was read as Sm TGR inh 5µM, FMDV inh inactive, TbPYK inhibitor inactive, Giardia FBPA inh inactive, HCMV inh inactive and RE007 growth inh inactive.
CCCCC1(CC(=O)OCC)C(=O)N(c2ccccc2)N(c2ccccc2)C1=O was read as Sm TGR inh inactive, FMDV inh inactive, TbPYK inhibitor inactive, Giardia FBPA inh inactive, HCMV inh inactive and RE007 growth inh inactive.
`O=C(CC1Oc2ccccc2NC1=O)NCc1ccccc1` (configuration not stated) gave Sm TGR inh inactive, FMDV inh inactive, TbPYK inhibitor inactive, Giardia FBPA inh inactive, HCMV inh inactive and RE007 growth inh inactive.
`COc1ccc(S(=O)(=O)NCc2ccc3c(c2)CCN3C(=O)c2ccc(C)cc2)cc1Cl` gave Sm TGR inh inactive, FMDV inh inactive, TbPYK inhibitor inactive and HCMV inh inactive.
For C=CCc1cccc(/C=N/NC(=O)C(C)Nc2cccc(C)c2)c1O (configuration not stated) the results were Sm TGR inh inactive, FMDV inh inactive, TbPYK inhibitor inactive, Giardia FBPA inh inactive, HCMV inh -80.1 and RE007 growth inh inactive.
`COc1ccc(N2CCN(Cc3nc4c(c(=O)[nH]c(=O)n4C)n3CC(C)C)CC2)cc1` gave Sm TGR inh inactive, FMDV inh inactive, TbPYK inhibitor inactive and HCMV inh inactive.
For COCCN1C(=O)CS/C1=C(/C#N)C(=O)NCc1ccco1 the results were Sm TGR inh inactive, FMDV inh inactive, TbPYK inhibitor inactive, Giardia FBPA inh inactive, HCMV inh -83.6 and RE007 growth inh inactive.

Compound activity as filed in PubChem.
